This note sets out measurements from PMC7862700, “An all-to-all approach to the identification of sequence-specific readers for epigenetic DNA modifications on cytosine”.

Experiment in all cases: DAPPL (digital affinity profiling via proximity ligation, sequencing); 10 mM Tris-HCl pH 7.5, 50 mM NaCl, 1 mM DTT, 4% glycerol, room temperature, 30 min; GST-TFs on glutathione beads, 16-mer random dsDNA library, 0.1% formaldehyde crosslink after washing; high values mean tight binding
In one assay the target is T1, FEV (Homo sapiens, UniProt Q99581 1-238).
T1 sequence: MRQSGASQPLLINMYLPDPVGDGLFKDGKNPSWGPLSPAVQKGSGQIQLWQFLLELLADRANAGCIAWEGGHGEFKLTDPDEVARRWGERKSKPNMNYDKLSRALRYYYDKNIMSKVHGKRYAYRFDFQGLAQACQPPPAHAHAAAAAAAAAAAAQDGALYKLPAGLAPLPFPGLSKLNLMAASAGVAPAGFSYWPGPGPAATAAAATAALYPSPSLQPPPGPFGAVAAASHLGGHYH
To be noted: protein: recombinant; tags: N-terminal GST; dsDNA, one strand shown. The procedure, abridged:
(§1)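 Yeast served to express human transcription factors as GST fusions, which were then captured on glutathione beads and labelled with DNA barcodes. Pooled with a tag-only sample, they were incubated with 200 nmole of a 16-mer random double-stranded DNA library for 30 min at room temperature in Tris/NaCl/DTT/glycerol buffer, washed, crosslinked with 0.1% formaldehyde, ligated by proximity, amplified by PCR and sequenced. Dividing each hexamer's read frequency for a factor by its frequency for the tag-only sample gives the binding signal.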

Another assay concerns the target ETV5 (Homo sapiens, UniProt P41161 1-510). Conditions: protein: recombinant; tags: N-terminal GST; dsDNA, one strand shown. In a few lines: as §1
For another assay, the target named is HSF1 (Homo sapiens, UniProt Q00613 1-529). Conditions: protein: recombinant; tags: N-terminal GST; chain copies: 3; dsDNA, one strand shown. In a few lines:
as §1

For the next assay, the target named is T2, SPIC (Homo sapiens, UniProt Q8N5J4 1-248).
T2 sequence: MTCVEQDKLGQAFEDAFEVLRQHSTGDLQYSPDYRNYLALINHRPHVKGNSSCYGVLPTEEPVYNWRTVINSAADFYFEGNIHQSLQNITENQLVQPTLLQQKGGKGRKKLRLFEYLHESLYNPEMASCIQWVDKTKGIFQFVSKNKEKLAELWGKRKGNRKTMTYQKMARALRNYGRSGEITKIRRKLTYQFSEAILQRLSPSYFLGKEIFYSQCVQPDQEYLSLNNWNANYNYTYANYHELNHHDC
To be noted: protein: recombinant; tags: N-terminal GST; dsDNA, one strand shown. In a few lines: as §1

Another assay has as its target ELF4 (Homo sapiens, UniProt Q99607 1-663). To be noted: protein: recombinant; tags: N-terminal GST; dsDNA, one strand shown. In a few lines:
as §1

The target of a further assay is T3, ELK4 (Homo sapiens, UniProt P28324-2 1-405).
T3 sequence: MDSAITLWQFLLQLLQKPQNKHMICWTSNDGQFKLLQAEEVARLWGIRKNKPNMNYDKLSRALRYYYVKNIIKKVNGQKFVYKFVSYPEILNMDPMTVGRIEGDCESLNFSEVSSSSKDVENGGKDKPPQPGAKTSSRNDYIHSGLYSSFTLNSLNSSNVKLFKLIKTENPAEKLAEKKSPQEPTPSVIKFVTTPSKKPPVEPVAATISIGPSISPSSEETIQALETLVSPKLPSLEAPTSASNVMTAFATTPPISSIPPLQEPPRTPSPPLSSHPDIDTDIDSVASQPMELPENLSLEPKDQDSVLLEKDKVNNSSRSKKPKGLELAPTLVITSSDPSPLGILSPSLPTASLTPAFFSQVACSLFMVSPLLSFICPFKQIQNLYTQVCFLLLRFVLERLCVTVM
Conditions: protein: recombinant; tags: N-terminal GST; dsDNA, one strand shown. The procedure, abridged:
as §1

Another assay deals with T4, ETV2 (Homo sapiens, UniProt O00321 1-342).
T4 sequence: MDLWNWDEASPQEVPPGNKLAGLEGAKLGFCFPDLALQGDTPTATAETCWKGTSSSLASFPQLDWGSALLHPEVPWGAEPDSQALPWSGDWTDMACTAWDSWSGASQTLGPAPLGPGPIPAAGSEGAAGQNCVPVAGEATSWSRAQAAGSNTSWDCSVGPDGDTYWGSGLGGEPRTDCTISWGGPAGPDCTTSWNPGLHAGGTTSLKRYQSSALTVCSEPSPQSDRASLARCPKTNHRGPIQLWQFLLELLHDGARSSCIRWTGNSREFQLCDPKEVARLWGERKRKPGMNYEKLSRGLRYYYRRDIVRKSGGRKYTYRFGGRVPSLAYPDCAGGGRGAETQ
Conditions: protein: recombinant; tags: N-terminal GST; dsDNA, one strand shown. The procedure, abridged: as §1

The target of a further assay is T5, ELF3 (Homo sapiens, UniProt P78545 1-371).
T5 sequence: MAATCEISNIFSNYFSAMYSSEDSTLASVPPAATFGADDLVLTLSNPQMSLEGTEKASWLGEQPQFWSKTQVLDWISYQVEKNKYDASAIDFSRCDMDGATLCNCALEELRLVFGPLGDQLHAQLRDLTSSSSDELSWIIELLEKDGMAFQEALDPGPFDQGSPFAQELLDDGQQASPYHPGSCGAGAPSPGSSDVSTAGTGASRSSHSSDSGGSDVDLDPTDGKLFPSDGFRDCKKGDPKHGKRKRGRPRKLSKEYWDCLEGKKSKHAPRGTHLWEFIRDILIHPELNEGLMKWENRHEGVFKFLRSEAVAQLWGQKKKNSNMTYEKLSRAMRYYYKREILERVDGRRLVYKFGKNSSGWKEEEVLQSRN
To be noted: protein: recombinant; tags: N-terminal GST; dsDNA, one strand shown. The procedure, abridged:
as §1

The target in another assay is CRX (Homo sapiens, UniProt O43186 1-299). Conditions: protein: recombinant; tags: N-terminal GST; dsDNA, one strand shown. In a few lines:
as §1

The target of the next assay is ETV1 (Homo sapiens, UniProt P50549 1-477). To be noted: protein: recombinant; tags: N-terminal GST; dsDNA, one strand shown. In a few lines:
as §1

ETV5, sequence (P41161 whole entry): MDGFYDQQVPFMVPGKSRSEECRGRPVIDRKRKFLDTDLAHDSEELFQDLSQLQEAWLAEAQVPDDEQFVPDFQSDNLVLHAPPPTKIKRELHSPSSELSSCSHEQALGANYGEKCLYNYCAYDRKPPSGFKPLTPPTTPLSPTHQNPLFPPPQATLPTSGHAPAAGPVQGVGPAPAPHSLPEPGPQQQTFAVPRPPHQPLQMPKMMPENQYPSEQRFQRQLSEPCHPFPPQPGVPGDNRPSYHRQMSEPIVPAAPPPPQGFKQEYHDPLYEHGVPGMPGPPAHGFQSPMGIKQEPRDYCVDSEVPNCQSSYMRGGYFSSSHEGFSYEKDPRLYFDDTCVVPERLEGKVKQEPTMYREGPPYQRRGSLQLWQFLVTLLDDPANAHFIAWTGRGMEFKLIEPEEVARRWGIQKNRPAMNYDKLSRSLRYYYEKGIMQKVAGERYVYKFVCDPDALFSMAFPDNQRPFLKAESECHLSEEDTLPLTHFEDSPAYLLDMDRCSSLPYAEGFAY
ELF4, sequence (Q99607 whole entry): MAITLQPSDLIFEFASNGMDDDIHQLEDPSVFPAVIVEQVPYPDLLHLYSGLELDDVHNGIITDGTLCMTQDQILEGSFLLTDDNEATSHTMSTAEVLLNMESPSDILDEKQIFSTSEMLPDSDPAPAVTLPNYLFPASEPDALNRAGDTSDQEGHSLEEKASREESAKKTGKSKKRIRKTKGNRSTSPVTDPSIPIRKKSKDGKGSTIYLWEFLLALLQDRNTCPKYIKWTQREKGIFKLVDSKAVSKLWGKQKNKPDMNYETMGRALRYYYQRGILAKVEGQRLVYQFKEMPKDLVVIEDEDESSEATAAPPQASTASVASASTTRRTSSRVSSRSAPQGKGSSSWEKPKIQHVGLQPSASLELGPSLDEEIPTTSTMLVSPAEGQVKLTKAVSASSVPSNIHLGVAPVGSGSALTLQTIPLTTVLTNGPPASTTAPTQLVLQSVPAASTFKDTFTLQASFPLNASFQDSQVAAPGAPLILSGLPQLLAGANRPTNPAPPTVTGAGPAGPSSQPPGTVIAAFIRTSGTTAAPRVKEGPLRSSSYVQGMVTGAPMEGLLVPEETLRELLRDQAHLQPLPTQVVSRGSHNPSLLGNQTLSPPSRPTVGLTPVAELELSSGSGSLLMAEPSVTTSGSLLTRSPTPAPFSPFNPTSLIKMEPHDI
ETV1, sequence (P50549 whole entry): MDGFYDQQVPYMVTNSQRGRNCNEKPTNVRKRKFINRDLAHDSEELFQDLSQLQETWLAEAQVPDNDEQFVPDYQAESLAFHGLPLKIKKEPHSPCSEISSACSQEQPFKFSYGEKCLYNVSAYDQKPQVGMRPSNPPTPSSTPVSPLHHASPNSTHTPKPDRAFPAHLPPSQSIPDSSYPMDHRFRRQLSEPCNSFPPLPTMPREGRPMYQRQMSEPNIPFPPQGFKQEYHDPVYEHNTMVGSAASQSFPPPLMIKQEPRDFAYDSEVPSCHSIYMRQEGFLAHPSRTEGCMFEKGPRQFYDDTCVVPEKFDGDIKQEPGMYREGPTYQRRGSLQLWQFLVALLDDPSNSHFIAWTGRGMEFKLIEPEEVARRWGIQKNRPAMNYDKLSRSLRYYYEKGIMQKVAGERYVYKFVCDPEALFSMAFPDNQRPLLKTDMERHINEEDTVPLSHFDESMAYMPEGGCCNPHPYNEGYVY
HSF1, sequence (Q00613 whole entry): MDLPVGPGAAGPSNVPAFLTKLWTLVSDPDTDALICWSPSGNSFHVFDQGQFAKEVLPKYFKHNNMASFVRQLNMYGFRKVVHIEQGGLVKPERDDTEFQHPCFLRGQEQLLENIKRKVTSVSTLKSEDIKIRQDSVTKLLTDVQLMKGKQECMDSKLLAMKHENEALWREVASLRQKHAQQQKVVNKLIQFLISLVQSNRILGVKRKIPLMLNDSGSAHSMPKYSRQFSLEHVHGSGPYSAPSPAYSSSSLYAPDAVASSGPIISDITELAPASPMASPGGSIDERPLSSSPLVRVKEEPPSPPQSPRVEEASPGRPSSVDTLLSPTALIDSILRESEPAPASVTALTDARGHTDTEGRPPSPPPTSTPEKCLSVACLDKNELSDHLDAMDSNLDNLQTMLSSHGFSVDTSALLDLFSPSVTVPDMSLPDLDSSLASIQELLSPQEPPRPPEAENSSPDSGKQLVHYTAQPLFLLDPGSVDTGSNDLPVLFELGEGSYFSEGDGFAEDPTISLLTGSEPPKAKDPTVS
CRX, sequence (O43186 whole entry): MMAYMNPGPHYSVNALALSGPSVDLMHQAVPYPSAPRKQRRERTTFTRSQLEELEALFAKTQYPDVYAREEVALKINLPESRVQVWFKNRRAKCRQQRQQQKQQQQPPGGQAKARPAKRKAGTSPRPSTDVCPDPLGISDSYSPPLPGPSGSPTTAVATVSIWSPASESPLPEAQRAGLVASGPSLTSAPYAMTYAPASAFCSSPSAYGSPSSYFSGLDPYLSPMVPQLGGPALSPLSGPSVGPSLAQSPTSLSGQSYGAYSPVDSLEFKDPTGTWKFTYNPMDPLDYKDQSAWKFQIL

Regarding GACATT, the binding signal in the assay with FEV was 1.13 fold enrichment (6-mer frequency, TF over GST control); with ETV5 it was 1.17 fold enrichment (6-mer frequency, TF over GST control); with HSF1 it was 1.09 fold enrichment (6-mer frequency, TF over GST control); with SPIC, 1.12 fold enrichment (6-mer frequency, TF over GST control); with ELF4, 1.14 fold enrichment (6-mer frequency, TF over GST control); in the assay with ELK4 it was 1.1 fold enrichment (6-mer frequency, TF over GST control). Further, the binding signal in the assay with ETV2 is 1.13 fold enrichment (6-mer frequency, TF over GST control); in the assay with ELF3, 1.16 fold enrichment (6-mer frequency, TF over GST control); with CRX, 1.01 fold enrichment (6-mer frequency, TF over GST control); with ETV1, 1.26 fold enrichment (6-mer frequency, TF over GST control).

On to CTCCGC, for which the binding signal with FEV is 1.43 fold enrichment (6-mer frequency, TF over GST control); in the assay with ETV5, 1.52 fold enrichment (6-mer frequency, TF over GST control); with HSF1 it was 1.15 fold enrichment (6-mer frequency, TF over GST control); in the assay with SPIC, 1.51 fold enrichment (6-mer frequency, TF over GST control); in the assay with ELF4 it was 1.67 fold enrichment (6-mer frequency, TF over GST control); with ELK4, 1.39 fold enrichment (6-mer frequency, TF over GST control). In addition, the binding signal is 1.57 fold enrichment (6-mer frequency, TF over GST control) with ETV2; 1.38 fold enrichment (6-mer frequency, TF over GST control) with ELF3; 1.3 fold enrichment (6-mer frequency, TF over GST control) with CRX; 1.56 fold enrichment (6-mer frequency, TF over GST control) with ETV1.

As to ACGATA, the binding signal with FEV was 1.12 fold enrichment (6-mer frequency, TF over GST control); with ETV5 it was 1.16 fold enrichment (6-mer frequency, TF over GST control); with HSF1, 1.17 fold enrichment (6-mer frequency, TF over GST control); with SPIC it was 1.38 fold enrichment (6-mer frequency, TF over GST control); in the assay with ELF4 it was 1.22 fold enrichment (6-mer frequency, TF over GST control); in the assay with ELK4, 1.18 fold enrichment (6-mer frequency, TF over GST control). The binding signal is 1.22 fold enrichment (6-mer frequency, TF over GST control) in the assay with ETV2; 1.04 fold enrichment (6-mer frequency, TF over GST control) with ELF3; 1.26 fold enrichment (6-mer frequency, TF over GST control) with CRX; 1.15 fold enrichment (6-mer frequency, TF over GST control) in the assay with ETV1.

For TACGGC, the binding signal with FEV was 1.15 fold enrichment (6-mer frequency, TF over GST control); with ETV5 it was 1.15 fold enrichment (6-mer frequency, TF over GST control); with HSF1, 1.02 fold enrichment (6-mer frequency, TF over GST control); with SPIC it was 1.05 fold enrichment (6-mer frequency, TF over GST control); with ELF4, 1.28 fold enrichment (6-mer frequency, TF over GST control); in the assay with ELK4 it was 1.19 fold enrichment (6-mer frequency, TF over GST control). Further, the binding signal was 1.12 fold enrichment (6-mer frequency, TF over GST control) with ETV2; 1.14 fold enrichment (6-mer frequency, TF over GST control) with ELF3; 1.2 fold enrichment (6-mer frequency, TF over GST control) with CRX; 1.14 fold enrichment (6-mer frequency, TF over GST control) with ETV1.

With CGTCTT, the binding signal was 1.33 fold enrichment (6-mer frequency, TF over GST control) with FEV; 1.37 fold enrichment (6-mer frequency, TF over GST control) with ETV5; 1.31 fold enrichment (6-mer frequency, TF over GST control) with HSF1; 1.38 fold enrichment (6-mer frequency, TF over GST control) in the assay with SPIC; 1.38 fold enrichment (6-mer frequency, TF over GST control) in the assay with ELF4; 1.21 fold enrichment (6-mer frequency, TF over GST control) with ELK4. The binding signal with ETV2 is 1.29 fold enrichment (6-mer frequency, TF over GST control); in the assay with ELF3, 1.56 fold enrichment (6-mer frequency, TF over GST control); with CRX, 1.5 fold enrichment (6-mer frequency, TF over GST control); with ETV1, 1.48 fold enrichment (6-mer frequency, TF over GST control).

Turning to AAAGAA, the binding signal with FEV was 1.23 fold enrichment (6-mer frequency, TF over GST control); in the assay with ETV5 it was 1.22 fold enrichment (6-mer frequency, TF over GST control); with HSF1, 1.99 fold enrichment (6-mer frequency, TF over GST control); with SPIC it was 1.17 fold enrichment (6-mer frequency, TF over GST control); in the assay with ELF4, 1.29 fold enrichment (6-mer frequency, TF over GST control); with ELK4 it was 1.32 fold enrichment (6-mer frequency, TF over GST control). Besides, the binding signal was 1.25 fold enrichment (6-mer frequency, TF over GST control) in the assay with ETV2; 1.29 fold enrichment (6-mer frequency, TF over GST control) with ELF3; 1.48 fold enrichment (6-mer frequency, TF over GST control) in the assay with CRX; 1.29 fold enrichment (6-mer frequency, TF over GST control) in the assay with ETV1.

Take ATAATT: the binding signal with FEV was 1.25 fold enrichment (6-mer frequency, TF over GST control); in the assay with ETV5, 1.37 fold enrichment (6-mer frequency, TF over GST control); with HSF1, 1.76 fold enrichment (6-mer frequency, TF over GST control); in the assay with SPIC, 1.41 fold enrichment (6-mer frequency, TF over GST control); in the assay with ELF4, 1.25 fold enrichment (6-mer frequency, TF over GST control); in the assay with ELK4, 1.33 fold enrichment (6-mer frequency, TF over GST control). The binding signal with ETV2 was 1.5 fold enrichment (6-mer frequency, TF over GST control); with ELF3, 1.34 fold enrichment (6-mer frequency, TF over GST control); in the assay with CRX it was 2.16 fold enrichment (6-mer frequency, TF over GST control); in the assay with ETV1 it was 1.34 fold enrichment (6-mer frequency, TF over GST control).
